Measurements published in PubChem BioAssay (Tox21).
Where “and” joins values, the source holds several entries; their conditions need not be identical. Equal values may be shown once. Results filed as inconclusive are left out. Calls of active or inactive are those of the source. Unless noted, the call rests on the fitted dose curve; in most records, active means well fitted curve in the direction sought with a large enough effect in the repeat runs; inconclusive means weak or mixed curves; inactive means no such curve, though single readings can be large; an effect the other way counts as inactive or inconclusive.

Tests used:
[1] = qHTS assay to identify small molecule agonists of the hypoxia (HIF-1) signaling pathway - cell viability counter screen (AID 1224844; calls by dose curve; further: nearly all actives have a fitted effect of over 50% in size)
Procedure, shortened: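 In this counter screen, HRE-bla ME-180 cell viability after 17 hrs of compound exposure at 37C was read by CellTiter-Glo luminescence, multiplexed with the beta-lactamase reporter measurement.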

[2] = qHTS assay to identify small molecule agonists of H2AX (AID 1224845; active means well fitted activation curve with a large enough effect in the signal ratio in the repeat runs, not every such curve was filed as active; the % refers to the signal ratio)
Procedure, shortened: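 Wild-type CHO-K1 cells plated overnight, then exposed 3 hr at 37C to compounds at 15 concentrations (0.76% DMSO). Lysed, then HTRF anti-pH2AX(S139)-cryptate/anti-H2AX-d2 detection after 24 hr at room temperature; emissions 665 and 620 nm.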

[3] = qHTS assay to identify small molecule agonists of the hypoxia (HIF-1) signaling pathway (AID 1224846; active means well fitted activation curve with a large enough effect in the signal ratio in the repeat runs, not every such curve was filed as active; the % refers to the signal ratio)
Procedure, shortened: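 ME-180 HRE-bla reporter cells; compounds in DMSO, 17 h at 37C; read-out beta-lactamase via CCF4-AM FRET.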

[4] = qHTS assay to identify small molecule agonists of H2AX - cell viability counter screen (AID 1224847; calls by dose curve; further: top concentration of the series differs between compounds; nearly all actives have a fitted effect of over 30% in size)
Procedure, shortened: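 Compounds tested at 15 concentrations were incubated 3 hr at 37C with wild-type CHO-K1 cells; cellular ATP-based luminescence (CellTiter-Glo) indicated viability.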

[5] = qHTS RealTime-Glo MT Cell Viability Assay in HepG2 cells - 24 hour (AID 1224867); further: nearly all actives have a fitted effect of over 50% in size
Procedure, shortened: (§1)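 Luminescence read-out: viable HepG2 cells reduce a prosubstrate to a NanoLuc substrate, giving a signal proportional to live cell number. Reads taken at 0, 8, 16, 24, 32 and 40 h of compound exposure at 37 C.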

[6] = qHTS RealTime-Glo MT Cell Viability Assay in HEK293 cells - 32 hour (AID 1224868); further: top concentration of the series differs between compounds; nearly all actives have a fitted effect of over 50% in size
Procedure, shortened: (§2)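 Nonlytic real-time viability readout: viable cells convert prosubstrate to NanoLuc substrate, giving luminescence proportional to live cell number. HEK293, 600 cells/well, compound added after 5 h, continuous culture at 37 C.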

[7] = A CellTox Green Cytotoxicity Assay to monitor cytotoxicity in HEK293 cells - 0 hour (AID 1224869); further: nearly all actives have a fitted effect of over 50% in size
Procedure, shortened: (§3)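 Real-time, in one plate: 600 HEK293 cells/well with dead-cell DNA dye, pinned compound after 5 h, 37 C incubation over 40 h; viable cells give no appreciable fluorescence.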

[8] = A CellTox Green Cytotoxicity Assay to monitor cytotoxicity in HEK293 cells - 40 hour (AID 1224871); further: nearly all actives have a fitted effect of over 45% in size
Procedure, shortened: as §3

[9] = qHTS RealTime-Glo MT Cell Viability Assay in HEK293 cells - 16 hour (AID 1224872)
Procedure, shortened: as §2

[10] = qHTS RealTime-Glo MT Cell Viability Assay in HepG2 cells - 8 hour (AID 1224873); further: nearly all actives have a fitted effect of over 55% in size
Procedure, shortened: (§4)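 HepG2 cells mixed with RealTime-Glo MT reagents (NanoLuc plus cell-permeant prosubstrate) were seeded at 600 cells/well, incubated 5 h at 37 C/5% CO2, then pinned with compounds in DMSO; nonlytic luminescence tracked viability during 40 h treatment.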

[11] = qHTS RealTime-Glo MT Cell Viability Assay in HEK293 cells - 40 hour (AID 1224874); conditions: RealTime-Glo luminescence; max response: stronger effect = lower value; further: nearly all actives have a fitted effect of over 50% in size
Procedure, shortened: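 Kinetic, non-lysing viability readout. Seed HEK293 (600/well) with reagent, incubate 5 h at 37 C/5% CO2, pin 23 nL compound in DMSO, incubate at 37 C, read luminescence at 0, 8, 16, 24, 32, 40 h.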

[12] = A CellTox Green Cytotoxicity Assay to monitor cytotoxicity in HEK293 cells - 24 hour (AID 1224875); further: nearly all actives have a fitted effect of over 45% in size
Procedure, shortened: as §3

[13] = A CellTox Green Cytotoxicity Assay to monitor cytotoxicity in HepG2 cells - 16 hour (AID 1224876); further: nearly all actives have a fitted effect of over 45% in size
Procedure, shortened: (§5)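 Cytotoxicity was tracked as dead-cell DNA fluorescence in HepG2 cells treated with test compounds at 37 C; each time-point value comes from one kinetic series spanning 0, 8, 16, 24, 32 and 40 h.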

[14] = qHTS RealTime-Glo MT Cell Viability Assay in HepG2 cells - 32 hour (AID 1224877); further: nearly all actives have a fitted effect of over 55% in size
Procedure, shortened: as §1

[15] = A CellTox Green Cytotoxicity Assay to monitor cytotoxicity in HepG2 cells - 24 hour (AID 1224878); further: nearly all actives have a fitted effect of over 45% in size
Procedure, shortened: as §5

[16] = A CellTox Green Cytotoxicity Assay to monitor cytotoxicity in HepG2 cells - 40 hour (AID 1224879); further: nearly all actives have a fitted effect of over 40% in size
Procedure, shortened: as §5

[17] = target: Thyrotropin receptor (Homo sapiens) (UniProt P16473); test: qHTS assay to identify small molecule agonists of the thyroid stimulating hormone receptor (TSHR) signaling pathway (AID 1224843; calls by dose curve; further: nearly all actives have a fitted effect of over 45% in size)
Thyrotropin receptor (Homo sapiens), sequence (P16473 whole entry, looked up): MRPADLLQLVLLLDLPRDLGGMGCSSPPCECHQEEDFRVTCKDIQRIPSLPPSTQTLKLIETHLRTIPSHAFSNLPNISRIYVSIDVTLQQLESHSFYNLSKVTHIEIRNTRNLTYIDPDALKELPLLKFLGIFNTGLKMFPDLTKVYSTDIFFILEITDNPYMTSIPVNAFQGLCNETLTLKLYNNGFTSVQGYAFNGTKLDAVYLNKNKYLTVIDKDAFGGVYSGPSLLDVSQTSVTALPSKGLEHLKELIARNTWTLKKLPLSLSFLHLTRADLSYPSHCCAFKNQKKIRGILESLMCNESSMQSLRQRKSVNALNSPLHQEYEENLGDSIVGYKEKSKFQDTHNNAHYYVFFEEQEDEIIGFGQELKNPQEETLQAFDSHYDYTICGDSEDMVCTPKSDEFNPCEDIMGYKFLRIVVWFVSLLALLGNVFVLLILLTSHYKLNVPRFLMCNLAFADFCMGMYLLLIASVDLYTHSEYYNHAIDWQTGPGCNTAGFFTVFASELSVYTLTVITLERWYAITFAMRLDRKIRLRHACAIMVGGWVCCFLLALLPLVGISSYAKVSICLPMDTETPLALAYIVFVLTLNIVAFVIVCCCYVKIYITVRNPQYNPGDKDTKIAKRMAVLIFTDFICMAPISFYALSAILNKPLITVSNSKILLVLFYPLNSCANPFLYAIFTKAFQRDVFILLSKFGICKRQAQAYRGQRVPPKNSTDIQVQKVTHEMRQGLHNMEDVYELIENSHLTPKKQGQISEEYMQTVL
Procedure, shortened: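 Using 15 concentrations per compound in triplicate, cAMP production was monitored in TSHR-HEK293 cells after 30 min compound incubation at RT; HTRF reagents followed, with fluorescence intensity recorded after 1 h.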

[18] = qHTS assay to identify small molecule antagonists of the estrogen related receptor (ERR) signaling pathway from Tox21 library (AID 1224848); further: nearly all actives have a fitted effect of over 50% in size
Procedure, shortened: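 Tox21 10K compounds in DMSO tested for ERR pathway antagonism in NTP's ERR cell line; 18 h, 37 C exposure; ONE-Glo luminescence.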

[19] = qHTS assay to identify small molecule agonists of the estrogen related receptor (ERR) signaling pathway from Tox21 library (AID 1224849; calls by dose curve; further: nearly all actives have a fitted effect of over 15% in size); conditions: ERR reporter cell line, ONE-Glo luciferase, 18 h
Procedure, shortened: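 Luciferase activity in ERR pathway reporter cells served as the agonist readout; exposure lasted 18 h at 37 C, with ONE-Glo detection after 30 min at room temperature.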

[20] = qHTS RealTime-Glo MT Cell Viability Assay in HepG2 cells - 40 hour (AID 1224870); further: nearly all actives have a fitted effect of over 50% in size
Procedure, shortened: as §4
On the % scale 0 is the no-effect control and ±100 the full control effect.

O=S(=O)(O)c1ccc2cc(O)ccc2c1
inactive: Potency [1] | outcome [2] | outcome [3] | outcome [4] | Potency [5] | Potency [6] | outcome [7] | Potency [8] | Potency [9] | outcome [10] | max response [11] -0.603% [middle of 4 runs] | Potency [12] | Potency [13] | Potency [14] | Potency [15] | Potency [16]

CCCN(CCC)S(=O)(=O)c1ccc(C(=O)O)cc1
inactive: outcome [17] | Potency [1] | outcome [2] | Potency [18] | activity change, positive = activation ([19]; at 42.5 µM (top of the series)) 3.98% | activity change, positive = activation ([19]; at 92.4 µM (top of the series)) -17.4% and 3.56% | Potency [5] | Potency [6] | outcome [7] | Potency [8] | Potency [9] | outcome [10] | max response [11] -6.3% and -3.84% and 10.6% | Potency [12] | Potency [13] | Potency [14] | Potency [15] | Potency [16]

NC(N)=NC(=O)c1nc(Cl)c(N)nc1N
inactive: outcome [17] | Potency [1] | outcome [2] | outcome [4] | Potency [5] | Potency [6] | outcome [7] | Potency [8] | Potency [9] | outcome [10] | max response [11] -9.86% and -7.01% and -5.97% | Potency [12] | Potency [13] | Potency [14] | Potency [15] | Potency [16]

COc1ccc2[nH]cc(CCNC(C)=O)c2c1
inactive: outcome [17] | Potency [1] | outcome [2] | Potency [18] | activity change, positive = activation ([19]; at 42.5 µM (top of the series)) 6.1% | activity change, positive = activation ([19]; at 92.4 µM (top of the series)) 9.68% and -2.51% | Potency [5] | Potency [6] | outcome [7] | Potency [8] | Potency [9] | outcome [10] | max response [11] -2.36% and -20% and 4.03% | Potency [12] | Potency [13] | Potency [14] | Potency [15] | Potency [16]

O=C(O)CS
inactive: Potency [1] | outcome [2] | outcome [4] | Potency [5] | Potency [6] | outcome [7] | Potency [20] | Potency [8] | Potency [9] | outcome [10] | max response [11] 1.63% and 9.97% and 1.26% | Potency [12] | Potency [13] | Potency [14] | Potency [15] | Potency [16]

O=C(c1ccccc1)c1ccccc1
inactive: Potency [1] | outcome [2] | outcome [3] | Potency [5] | Potency [6] | outcome [7] | Potency [8] | Potency [9] | outcome [10] | max response [11] -7.38% and -0.339% and 9.06% | Potency [12] | Potency [13] | Potency [14] | Potency [15] | Potency [16]
